# High-throughput results from PubChem BioAssay.
# Jurkat NFkB inh = inhibitors of the PMA/ionomycin-induced NF-kB reporter in Jurkat cells. PMA/ionomycin-induced NF-kB luciferase reporter, luminescence. inhibition, % at 4 µM. 330,000 tested, 0.53% active; in the data active = inhibition above about 50%
# 697 NFkB inh = lowers PMA/ionomycin-induced NF-kB signal in 697 B cells | 330,000 tested, 0.33% active | 697 B-cell NF-kB luciferase reporter, 16 h | AID 435022 | inhibition, % at 4 µM; in the data active = inhibition above about 35%
# Gli-Sufu antag = Gli-Sufu pathway antagonism. Sufu-KO-LIGHT fibroblasts, Gli luciferase reporter luminescence. inhibition, % at 5 µM. 340,000 tested, 0.74% active. AID 588413;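 active = inhibition above about 55%, limit read from the data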;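 also: 0% = DMSO-treated cells and 100% = wells with medium but no cells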
# TAG inh = inhibitors of triacylglycerol accumulation; 230,000 tested, 0.66% active; H9c2 cells, Nile Red lipid (TAG) fluorescence; cells loaded with 200 µM oleic acid; inhibition, % at 12.5 µM;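 active = pattern-corrected inhibition of lipid staining of at least 50% with the nuclear-stain viability signal not falling by more than 50%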;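 also: 0% = DMSO wells and 100% = triacsin C control wells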
# Cardio protect = modulators protecting cardiomyocytes from myocardial damage | H9c2 cardiomyocytes, H2O2 injury protection, ATPLite, 2 h | protection from H2O2 cell death, % at 20 µM | 360,000 tested, 0.63% active | AID 588492;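 active = compounds giving at least 50% protection of heart cells from peroxide-induced death in the single-dose screen, raw or plate-pattern-corrected value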;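 also: 0% = DMSO wells with peroxide and 100% = DMSO wells without peroxide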
# NR2F2 inh = inhibitors of human COUP-TFII (NR2F2); HEK293T NGFI-A luciferase reporter, luminescence; inhibition, % at 8.6 µM; P24468; 370,000 tested, 0.7% active; AID 686940;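 active = inhibition above a per-plate cutoff, mean inhibition of test wells between control levels plus 3 SD, cut at about 38% in these data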;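 also: cells cotransfected with COUP-TFII expression vector driving the NGFI-A reporter; 0% = median of COUP-TF2 test wells and 100% = reporter-only cells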
# Target sequence (P24468 whole entry, looked up): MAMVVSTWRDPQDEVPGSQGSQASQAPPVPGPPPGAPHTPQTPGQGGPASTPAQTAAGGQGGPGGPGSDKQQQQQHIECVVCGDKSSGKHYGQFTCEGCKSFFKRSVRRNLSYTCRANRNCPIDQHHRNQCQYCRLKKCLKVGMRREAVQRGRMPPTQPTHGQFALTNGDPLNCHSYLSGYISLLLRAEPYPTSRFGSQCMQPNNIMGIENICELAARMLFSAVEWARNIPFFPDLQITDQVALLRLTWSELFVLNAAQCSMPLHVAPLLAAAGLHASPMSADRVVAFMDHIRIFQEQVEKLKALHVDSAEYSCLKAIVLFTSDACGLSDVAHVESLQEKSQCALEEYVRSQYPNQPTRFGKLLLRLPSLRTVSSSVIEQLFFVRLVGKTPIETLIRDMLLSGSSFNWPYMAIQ
# VP16 Luc counter = VP16 inhibition counter-screen for COUP-TFII; HEK293 Gal4-VP16 luciferase reporter, luminescence; inhibition, % at 8.5 µM; shares compounds with NR2F2 inh; 2,500 tested, 25% active; in the data active = inhibition above about 13%
# NR2F2 inh conf = COUP-TFII (NR2F2) inhibition, confirmation assay | shares compounds with NR2F2 inh | HEK293 NGFI-A luciferase reporter, luminescence | inhibition, % at 8.5 µM | 2,500 tested, 45% active | AID 687008;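 active = mean inhibition over three repeats above a set limit taken from the earlier primary screen, cut at about 38% in these data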;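 also: 100% = cells given the luciferase reporter alone without the COUP-TF2 vector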
# Active calls of the source: *; · = not tested or not shown. An excerpt weighted towards active compounds, which were near 2.6% of everything screened.
SMILES,Jurkat NFkB inh,697 NFkB inh,Gli-Sufu antag,TAG inh,Cardio protect,NR2F2 inh,VP16 Luc counter,NR2F2 inh conf
N#Cc1cccc(NC(=O)OCCN2C(=O)CCC23CCC(c2ccc(Cl)cc2)CC3)c1 (stereo not drawn),·,·,·,·,·,-6.5,·,·
Cc1cc(CN(C)C(=O)c2cc(COc3ccc4ncccc4c3)on2)on1,36.9,-41.2,33.1,-17.9,-11.7,54.5*,2.2,42.9*
COC(=O)c1cc2c(c3c4ccccc4n(S(=O)(=O)c4ccc(C)cc4)c13)C(=O)N(CC(C)C)C2,·,·,·,·,·,1.0,·,·
O=[N+]([O-])c1cc(S(=O)(=O)C(F)(F)F)ccc1Sc1nc2ccccc2s1,-2.4,-6.6,2.8,·,-36.2,-2.5,·,·
Cc1ccc(NC(=O)c2[nH]cnc2C(=O)NN)cc1,-4.1,-13.2,-8.0,2.2,3.2,-23.2,·,·
CC1Cc2cc(-c3csc(NC(=O)Cc4ccccc4)n3)ccc2N1S(C)(=O)=O (stereo not drawn),15.3,3.8,2.1,·,-0.4,74.9*,-10.9,48.7*
Cc1ccc(C)c(S(=O)(=O)NCc2ccncc2)c1,14.8,-43.6,20.0,-20.1,-21.4,42.8*,-2.6,16.6
COc1cccc2c1[C@H](/C=C/c1ccccc1)[C@@H]([C@H](O)COC(C)=O)OC2,·,·,·,·,·,-1.9,·,·
COc1ccccc1N/N=C/c1c(CO)cnc(C)c1O,-2.2,12.8,7.0,·,8.1,16.8,·,·
CCNC(=O)C1(C)CCCN(C(=O)c2ccc3c(c2)C(C)(C)CCC3(C)C)C1 (stereo not drawn),·,·,·,-15.4,-2.6,38.9*,-5.9,30.8
CCN=C1NN=C(c2cc(C)n(Cc3ccco3)c2C)CS1,12.8,9.1,71.2*,-4.4,-13.0,72.9*,20.8*,91.5*
CCCCOCCCNC(=O)C[C@H]1C[C@@]2(C(=O)OC)C(=C[C@H](C(C)(C)C)O[C@@H]2C)N(Cc2ccc(Cl)cc2Cl)C1=O,·,·,·,·,·,-10.9,·,·
COc1ccc(NC(=O)C2Cc3c(-c4ccccc4Oc4ccccc4)ccnc3O2)cc1OC (stereo not drawn),·,·,·,-19.0,-7.4,64.4*,-2.2,34.9
Cc1cccc(OC[C@@H](O)CN2CCC(C(O)(c3ccccc3)c3ccccc3)CC2)c1,·,·,·,·,·,-16.4,·,·
O=C1c2cccc(OCC(=O)N3CCCc4ccccc43)c2CCN1Cc1cccnc1,20.8,-47.5,24.1,-14.3,-11.6,39.8*,7.1,20.4
COc1ccc(NC(=O)OCCN2CCCC23CCC(c2ccccc2)CC3)cc1 (stereo not drawn),·,·,·,·,·,13.3,·,·
CCN1CCCCC(NC(=O)c2cc(OC)c(OC)c(OC)c2)C1=O (stereo not drawn),·,·,·,·,·,-11.3,·,·
O=C(O)C1CCCN1C(=O)c1cccc(Cl)c1 (stereo not drawn),·,·,·,·,·,3.9,·,·
O=C1C(=C(c2ccccc2)N2CCOCC2)Cc2ccccc21,·,·,·,84.0,-9.7,38.8*,39.8*,14.3
COc1ccc2[nH]c(=O)c(CN(Cc3cccnc3)C(=O)Nc3ccccc3)cc2c1,1.5,14.4,30.2,·,30.1,-9.7,·,·
Cc1cccc(NC(=S)N=Nc2c(O)[nH]c3ccccc23)c1,-2.9,3.0,14.2,15.0,36.3,2.0,·,·
O=C(OC12CCCN(C1)/C(=C/c1ccc(Cl)cc1)C2)c1ccc(F)cc1 (stereo not drawn),·,·,·,·,·,-3.9,·,·
Cc1ccc(S(=O)(=O)NC[C@H]2CN(S(=O)(=O)c3ccc(C)cc3)[C@@H](Cc3ccccc3)CO2)cc1,·,·,·,·,·,-4.7,·,·
c1ccc(-c2nc(N3CCCCCC3)c3ccccc3n2)nc1,8.0,-9.6,27.3,-0.3,23.5,38.3*,0.1,36.6
CCCOC(=O)c1ccc(OCC(O)Cn2c(C)nc3ccccc32)cc1 (stereo not drawn),16.0,-47.0,28.5,-36.2,-39.9,39.2*,-42.6,30.2
O=C(Nc1ccc(Oc2ccccc2)cc1)c1csc([C@H]2C[C@H](O)[C@@H](CO)O2)n1,·,·,·,-31.4,-33.0,76.9*,-4.5,61.1*
COC(=O)/C(C#N)=C/c1c(N2CCN(c3ccccc3)CC2)nc2ccccn2c1=O,-7.0,-7.2,2.1,·,17.8,-14.2,·,·
